High-throughput results as filed in PubChem.
Most compounds without a hit are left out; they make up all but 18% or so of the library.
TGFb inhibitor = blocks TGF-b signaling | HepG2 CAGA-GFP TGF-b/SMAD3 reporter, GFP fluorescence, 18 h; TGF-beta stimulated, 500 pg/mL final | Potency, µM (series often up to 46.1 µM), for the others: at the highest dose activity, negative = inhibition, most hits filed as inhibitors | hit rate 1.2% among 410,000; note: potency is the fitted concentration of half-maximal effect; % is set by controls: 0 for no effect and ±100 for the full control effect; nearly all actives have a fitted effect of over 65% in size
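Smad-responsive CAGA-GFP expression was quantified in HEPG2 cells exposed to compounds and 500 pg/mL final TGF-beta for 18 h at 37 degrees C; unstimulated wells defined full inhibition.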
TDP1 cell CPT = growth inhibition of DT40 Tdp1-/-;hTDP1 cells with camptothecin (screen for TDP1 inhibitors). AID 686979. chicken DT40 Tdp1-/-;hTDP1 cells + 20 nM CPT, ATP luminescence, 48 h. Potency, µM (doses to about 46.2 µM), for inactives: at the top dose activity change, negative = growth inhibition, hits mostly inhibitors. hit rate 12% among 420,000; note: potency is the fitted concentration of half-maximal effect; % is set by controls: 0 for no effect and ±100 for the full control effect; nearly all actives have a fitted effect of over 55% in size
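Cell growth measured by CellTiter-Glo luminescence after a minimum 48 h, 37 C compound exposure with 20 nM CPT in Tdp1-knockout DT40 cells stably expressing hTDP1, seeded 400/well; qHTS titration format.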
TDP1 block = inhibitors of human tyrosyl-DNA phosphodiesterase TDP1; hit rate 0.28% among 350,000; AID 485290; recombinant TDP1, AlphaScreen DNA substrate cleavage; Potency, µM (series often up to 130 µM), inactives show at the top dose activity change, negative = inhibition, usual class: inhibitors; Q9NUW8; note: potency is the fitted concentration of half-maximal effect; % is set by controls: 0 for no effect and ±100 for the full control effect; nearly all actives have a fitted effect of over 40% in size
Target sequence (Q9NUW8 whole entry, looked up): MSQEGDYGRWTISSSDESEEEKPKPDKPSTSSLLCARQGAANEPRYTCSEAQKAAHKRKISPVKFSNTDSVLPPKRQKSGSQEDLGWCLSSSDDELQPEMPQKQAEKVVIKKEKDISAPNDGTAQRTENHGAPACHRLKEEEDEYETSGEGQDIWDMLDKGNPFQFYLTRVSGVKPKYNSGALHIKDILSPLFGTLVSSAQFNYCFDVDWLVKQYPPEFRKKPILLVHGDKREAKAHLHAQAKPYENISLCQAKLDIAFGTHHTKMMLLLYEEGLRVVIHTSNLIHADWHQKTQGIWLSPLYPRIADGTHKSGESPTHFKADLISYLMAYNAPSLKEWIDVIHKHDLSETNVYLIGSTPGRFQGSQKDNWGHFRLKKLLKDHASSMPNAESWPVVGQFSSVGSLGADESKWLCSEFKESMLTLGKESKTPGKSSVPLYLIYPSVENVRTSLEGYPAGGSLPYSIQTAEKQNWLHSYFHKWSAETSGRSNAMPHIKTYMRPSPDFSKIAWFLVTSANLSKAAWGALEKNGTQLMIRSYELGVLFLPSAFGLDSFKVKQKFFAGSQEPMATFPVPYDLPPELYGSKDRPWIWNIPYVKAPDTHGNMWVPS
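Enzyme-compound mixtures sat 15 min at room temperature, followed by a 5 min reaction with 15 nM final substrate and 10 min with AlphaScreen beads. Recombinant human Tdp1 was used at 1 nM final.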
HepG2 viability = HepG2 cytotoxicity, counter-screen for TGF-b inhibitors; HepG2 CAGA-GFP viability, ATP luminescence, 18 h; Potency, µM (highest dose often 46.1 µM), for the others: top-dose activity change, negative = cytotoxicity, hits mostly cytotoxic; hit rate 0.76% among 410,000; note: potency is the fitted concentration of half-maximal effect
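CellTiter-Glo luminescence gave cytotoxicity after 18 hours at 37 degrees C. The cells were HepG2 CAGA-GFP in 1% FBS DMEM, stimulated with 500 pg/mL TGF-beta after compound addition. %Activity was normalised to no-cell wells (complete cell-killing) and DMSO (no toxicity), and curves were fitted and classified.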
DT40 TDP1 no CPT = qHTS for Inhibitors of human tyrosyl-DNA phosphodiesterase 1 (TDP1): qHTS in cells in absence of CPT | DT40 Tdp1-/- hTDP1 cells, no CPT, ATP luminescence, 48 h | hit rate 15% among 420,000 | Potency, µM (titrated, usually from 46.2 µM), for inactives: at the highest dose activity change, negative = growth inhibition, usual class: inhibitors; note: potency is the fitted concentration of half-maximal effect; % is set by controls: 0 for no effect and ±100 for the full control effect; nearly all actives have a fitted effect of over 55% in size
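Chicken DT40 Tdp1-/- cells stably complemented with human TDP1 were seeded at 400 cells/well with DMSO in place of 20 nM camptothecin. After compound pinning, cells grew at least 48 hr at 37 °C; viability read by CellTiter-Glo luminescence.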
IL-1B inflam inh = inhibitors of inflammasome signaling (IL-1 beta secretion); THP-1 LPS/ATP IL-1B secretion, AlphaLISA, 16 h; hits give low values; activity change, % at 57.5 µM; hit rate 4.7% among 360,000; AID 743279; in the data active = activity change below about -50%; inconclusive = mostly about -30% to -49%; note: % is set by controls: 0 for no effect and ±100 for the full control effect
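Secreted IL-1B measured by AlphaLISA bead assay after 16 h compound exposure of THP-1 cells; compounds (final up to 57.5 uM) added 1 h before LPS (250 ng/mL) and ATP (1.25 mM) stimulation; lower signal means less secretion.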
The depositor's hits bear a star; ? = inconclusive; . = not tested or not shown; ! = repeats disagree; [ ] = remark or other dose. Unless noted, calls come from the whole dose curve; as a rule, active = well fitted curve in the direction sought with a large enough effect; inconclusive = small, poorly fitted or top-dose-only effect, or another doubt; inactive = no such curve, though single readings can be large; an effect the other way counts as inactive or inconclusive.

SMILES	TGFb inhibitor	TDP1 cell CPT	TDP1 block	HepG2 viability	DT40 TDP1 no CPT	IL-1B inflam inh
CCOC(=O)[C@]12CCCC=C1N(CCc1ccc(OC)c(OC)c1)C(=O)[C@H](CC(=O)N1CCN(C(=O)C3CC3)CC1)C2	.	-9.9%	.	.	-14.0%	18.6
COCCN1CN(S(=O)(=O)c2ccccc2)c2nc3ccccc3nc21	11.2%	-15.8%	-12.0%	0.0%	-26.5%	-6.2
C=C1C(=O)OC2C[C@@]3(C)CCCC(=C)[C@@H]3CC12 (stereo not given in full)	.	26.6µM*	.	.	23.7µM*	.
COc1ccccc1C(=O)NC(=O)Nc1ccc(-n2nc(C(F)(F)F)cc2C(F)(F)F)cc1	-24.6%	?	-1.9%	-1.7%	14.6µM*	.
COCC(=O)O	.	.	3.7%	.	.	.
CCc1nc(SCC(=O)N2CCC(C)CC2)c2c(=O)n(C)c(=O)n(C)c2n1	1.4%	?	0.0%	-24.6%	25.9µM*	27.1
CC(=O)c1c(C)nc2ccccn12	-0.4%	-12.9%	0.0%	-13.4%	8.1%	-5.0
CC(OC(=O)C1CC(=O)N(Cc2ccccc2)C1)C(=O)Nc1cccc(C#N)c1 (stereo not given)	0.0%	-14.9%	4.4%	0.7%	-0.4%	4.5
Clc1ccccc1-c1nnc(SCc2nc(-c3ccccc3)no2)n1-c1ccccc1	?	18.4µM*	5.8%	-28.5%	7.31µM*	.
CN(C)c1ccc(/C=N/NC(=O)c2ccco2)cc1	?	-5.3%	1.4%	-38.9%	-13.0%	-9.9
COC(=O)N1CCC2(CCCN(C(c3ccccc3)c3ccccc3)C2)CC1	.	12.9%	.	.	-24.9%	.
O=C(Nc1cc(Cl)ccc1Cl)C1(c2cccs2)CCOCC1	-5.4%	16.4µM*	2.6%	-0.6%	20.6µM*	.
O=S(=O)(c1cccc2c(Cl)cccc12)N1CCCNCC1	.	9.2µM*	9.0%[56.1 µM]	.	5.8µM*	.
O=C(Nc1cc(S(=O)(=O)N2CCOCC2)ccc1Cl)C1CCC1	?	-7.9%	-0.3%	4.0%	3.9%	6.2
COc1ccc(C(=O)N(Cc2ccccc2)Cc2ccccc2)c(O)c1	.	.	-0.5%	.	.	.
COc1ccc(/C=C2\N=C(C)OC2=O)cc1OC	-5.3%	10.3µM*	.	6.5%	-22.0%	-8.8
CC1=C(C(=O)OCCOc2ccccc2)C(c2ccsc2)NC(=O)N1C (stereo not given)	-11.8%	?	7.9%	-5.4%	20.6µM*	-23.1
COc1cccc(N2CCN(c3ncnc4c3cnn4-c3ccc(C)cc3C)CC2)c1	?	1.84µM*	8.6%	-60.0%	2.59µM*	-79.5*
Cc1ccc(N=Nc2c(C)[nH]n(C(N)=S)c2=O)cc1C	-5.0%	1.84µM*	0.0%	-1.8%	1.64µM*	10.4
C/C(CC(=O)Nc1ccc(N(C)C)cc1)=N\NC(=O)c1ccc([N+](=O)[O-])cc1Cl	?	?	3.5%	-4.4%	20.6µM*	10.7
N#Cc1cccc(NC(=O)N2CC3(CCN(C(=O)c4ccco4)CC3)C2)c1	.	-3.0%	.	.	-12.2%	.
Cc1nc(-c2cccc(F)c2)sc1CCNC(=O)c1ccc(F)c(F)c1	?	?	4.1%	-23.1%	?	.
CSc1ccc(/C=C(/NC(=O)c2ccc(C)cc2)C(=O)Nc2cccc(C)c2)cc1	-3.6%	7.31µM*	-4.6%	-2.0%	7.31µM*	36.9
Cn1c(SCC(=O)Nc2ccc3nc(SCC(=O)NC4CC4)sc3c2)nnc1-c1ccccc1	7.5%	-3.0%	-4.4%	-4.8%	?	43.0
COc1ccc(S(=O)(=O)c2nnn(-c3cccc(Cl)c3)c2N)cc1	0.3%	11.6µM*	0.0%	8.8%	20.6µM*!	16.4
SMILES	TGFb inhibitor	TDP1 cell CPT	TDP1 block	HepG2 viability	DT40 TDP1 no CPT	IL-1B inflam inh
N#Cc1cc([N+](=O)[O-])cnc1Nc1ccccc1	-9.7%	7.5%	3.5%	-60.7%	-19.7%	-3.0
O=C(O)c1cccc(O)c1O	3.9%	-7.0%	.	4.7%	1.5%	7.6
CN(CCC#N)C(=O)COC(=O)c1ccc2c(c1)C(=O)N(C1CCCCC1)C2=O	15.8%	15.7%	-0.1%	4.0%	1.3%	0.0
CC(C)NC(=O)N1CCCC2(CCN(C(=O)c3cc(C(F)(F)F)cc(C(F)(F)F)c3)CC2)C1	.	-6.4%	.	.	?	.
Cc1ccc(C(=O)c2c(NC(=O)CSc3nnc(N)s3)sc3c2CCCC3)cc1	?	?	-1.2%	22.3%	?	-71.5*
CN(c1ccccc1)S(=O)(=O)c1cccc(C(=O)NCC(c2cccs2)N2CCOCC2)c1 (stereo not given)	-12.6%	?	.	-31.3%	16.4µM*	14.8
O=C(COC(=O)COc1ccc(Cl)cc1)Nc1cccnc1Cl	-12.3%	-1.7%	.	16.6%	-4.5%	8.9
CCOc1nc2ccccc2cc1C=O	5.4%	2.31µM*	6.0%	-4.2%	2.59µM*	55.4
O=C(Oc1ccccc1/C=C\C(=O)c1cc2ccccc2o1)c1ccccc1	0.0%	7.31µM*	4.7%	-1.2%	7.31µM*	0.0
OCC1(Cc2ccccc2)CCN(Cc2cnc(-c3cccc4ccccc34)nc2)CC1	-8.8%	?	-5.1%	-17.9%	?	-57.3*
COc1ccccc1C1(CCN=Cc2ccc(N(C)C)cc2)CCOC(C)(C)C1 (stereo not given)	-1.1%	-22.1%	.	-23.6%	-11.2%	-64.2*
Cc1ccc(N=C2C(=O)Nc3ccccc32)cc1	-1.2%	-4.8%	.	-3.1%	4.3%	17.4
COc1ccc(OC)c(NC(=O)C2(C)CCN2Cc2ccccc2Cl)c1 (stereo not given)	-0.3%	?	.	-2.7%	?	-4.8
